# Assay results published in PubChem BioAssay (NCATS).
# “And” between values parts separate entries of the source, which are not always exact repeats. Equal values may be shown once. Inconclusive results are not listed. Entries that show only a call come without a potency. The source made the active and inactive calls. Unless noted, the call rests on the fitted dose curve. Bridge positions count the residues as written; N and C are the ends. Square brackets hold non-standard residues; d marks the D form. Peptide text beside a SMILES is read from it. * marks the point of attachment. ξ: configuration not given here. Octanoyl(6-Me) = CCC(C)CCCCC(=O)*; ξThr(3R) = C[C@@H](O)C(N)C(=O)O; dDab = NCC[C@@H](N)C(=O)O; Dab = NCC[C@H](N)C(=O)O
# Columns and labels:
# [1] = qHTS for Inhibitors of the Functional Ribonucleoprotein Complex (vRNP) of Lassa (LASV) Arenavirus: LASV Primary Screen - GLuc reporter signal (AID 1347082; calls by dose curve; tested in HEK293 reporter line; further: nearly all actives have a fitted effect of over 60% in size; further: potency means the concentration at half of the fitted maximal effect)
# [2] = qHTS for Inhibitors of the Functional Ribonucleoprotein Complex (vRNP) of Lassa (LASV) Arenavirus: Viability assay - alamar blue signal for LASV Primary Screen (AID 1347083; calls by dose curve; tested in HEK293 reporter line; further: nearly all actives have a fitted effect of over 80% in size; further: potency means the concentration at half of the fitted maximal effect)
# [3] = qHTS for Inhibitors of the Functional Ribonucleoprotein Complex (vRNP) of Lymphocytic Choriomeningitis Arenaviruses (LCMV): Viability assay - alamar blue signal for LCMV Primary Screen (AID 1347085; calls by dose curve; tested in HEK293 reporter line; further: nearly all actives have a fitted effect of over 80% in size; further: potency means the concentration at half of the fitted maximal effect)
# [4] = molecular target: Nucleoprotein (Lymphocytic choriomeningitis virus (strain Armstrong)) (UniProt P09992); assay: qHTS for Inhibitors of the Functional Ribonucleoprotein Complex (vRNP) of Lymphocytic Choriomeningitis Arenaviruses (LCMV): LCMV Primary Screen - GLuc reporter signal (AID 1347086); further: nearly all actives have a fitted effect of over 70% in size; further: potency means the concentration at half of the fitted maximal effect
# [5] = Cytotoxicity counterscreen for inhibitors of SARS-CoV-2 cell entry (AID 1645845); further: nearly all actives have a fitted effect of over 50% in size
# Summary of the method: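 After a 15 min room-temperature ATPLite 1step step, luminescence reflected ATP remaining in HEK293-ACE2 cells exposed to compound for 1 h plus 48 h at 37 C, with percent activity set by cell and no-cell controls.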
# [6] = Primary qHTS to identify inhibitors of SARS-CoV-2 cell entry (AID 1645846); settings: activity change, negative = inhibition: at 57.1 µM (top of the series) unless noted; further: nearly all actives have a fitted effect of over 45% in size; further: potency means the concentration at half of the fitted maximal effect
# Summary of the method: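 Inhibition of spike-mediated entry was scored in human ACE2-transfected Expi293F cells. Particles were MLV-pseudotyped with Wuhan-Hu-1 S carrying a 19-aa C-terminal deletion; signal was luciferase after two days, scaled between spike PP and fusion-protein-free PP.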
# CRL-7250 = normal cell line; assay: qHTS assay to identify novel small-molecules to repurpose for Merkel cell carcinoma treatment (AID 1296009; active means well fitted inhibition curve with a large enough effect; further: nearly all actives have a fitted effect of over 60% in size); settings: MCC and control cell lines, CellTiter-Glo viability, 72 h; series mostly up to 92 µM
# Summary of the method: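 Viability readout: ATP luminescence (CellTiter-Glo) after 72 hr drug exposure at 37 degree celsius. Dose-response format was 8 points for NPC and 11 points for MIPE; data normalized to in-plate controls.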
# [7] = molecular target: Bile acid receptor (Homo sapiens) (UniProt Q96RI1); assay: qHTS assay for small molecule agonists of farnesoid X receptor signaling (AID 588527); settings: HEK293T FXR-UAS-bla, beta-lactamase ratio, 16 h; activation: stronger effect = higher value
# Summary of the method: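 FXR-UAS-bla HEK293T cells (10% dialyzed FBS) preincubated 5-7 h at 37 C, then compounds at up to 92 uM for 16 h at 37 C. CCF4 beta-lactamase read-out after 2 h RT. Normalized to chenodeoxycholic acid (100 uM) and DMSO; Hill fit gave EC50 and efficacy.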
# [8] = molecular target: Peroxisome proliferator-activated receptor delta (Homo sapiens) (UniProt Q03181); assay: qHTS assay for small molecule agonists of peroxisome proliferator-activated receptor delta signaling (AID 588534)
# Summary of the method: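 Agonist-mode beta-lactamase reporter readout (CCF4 dye, 2 h at RT) after 18 h at 37 °C exposure to a titration; Hill-equation fitting gave EC50 and maximal response.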
# [9] = qHTS profiling of the MIPE4 collection as inhibitors of Plasmodium falciparum (3D7) proliferation (AID 743344; call rule not given here); settings: P. falciparum 3D7 in erythrocytes, SYBR Green DNA fluorescence, 72 h; at 28.5 µM (top of the series) unless noted
# Summary of the method: (§1)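 Parasite DNA was quantified by SYBR Green I fluorescence (ex 485, em 535 nm) after overnight lysis in saponin/Triton buffer at room temperature. Cultures at 0.3% parasitemia and 2.5% hematocrit were first exposed to compound for 72 h at 37 C; signals were normalised to artemisinin (0.29 uM) and vehicle wells.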
# [10] = qHTS profiling of the MIPE4 collection as inhibitors of Plasmodium falciparum (DD2) proliferation (AID 743345; call rule not given here); settings: P. falciparum Dd2 in erythrocytes, SYBR Green DNA, 72 h; at 28.5 µM (top of the series) unless noted
# Summary of the method: as §1
# [11] = qHTS profiling of the MIPE4 collection as inhibitors of Plasmodium falciparum (HB3) proliferation (AID 743347; call rule not given here); settings: P. falciparum HB3 in erythrocytes, SYBR Green DNA, 72 h; at 28.5 µM (top of the series) unless noted
# Summary of the method: as §1
# [12] = Primary qHTS for inhibitors of SARS-S pseudo-typed particle cell entry (AID 1479145); further: nearly all actives have a fitted effect of over 45% in size
# [13] = Primary qHTS for Huh7 cytotoxicity: counterscreen for inhibitors of MERS-S pseudotyped particle cell entry (AID 1479147); settings: outcome: dose series up to 57.1 µM unless noted
# [14] = Primary qHTS for Vero E6 cytotoxicity: counterscreen for inhibitors of SARS-S pseudo-typed particle cell entry (AID 1479150); settings: outcome: dose series up to 57.1 µM unless noted
# [15] = Primary qHTS for inhibitors of MERS-S pseudo-typed particle cell entry (AID 1479149); further: nearly all actives have a fitted effect of over 60% in size
# Sequence of Nucleoprotein (Lymphocytic choriomeningitis virus (strain Armstrong)) (P09992 whole entry, looked up): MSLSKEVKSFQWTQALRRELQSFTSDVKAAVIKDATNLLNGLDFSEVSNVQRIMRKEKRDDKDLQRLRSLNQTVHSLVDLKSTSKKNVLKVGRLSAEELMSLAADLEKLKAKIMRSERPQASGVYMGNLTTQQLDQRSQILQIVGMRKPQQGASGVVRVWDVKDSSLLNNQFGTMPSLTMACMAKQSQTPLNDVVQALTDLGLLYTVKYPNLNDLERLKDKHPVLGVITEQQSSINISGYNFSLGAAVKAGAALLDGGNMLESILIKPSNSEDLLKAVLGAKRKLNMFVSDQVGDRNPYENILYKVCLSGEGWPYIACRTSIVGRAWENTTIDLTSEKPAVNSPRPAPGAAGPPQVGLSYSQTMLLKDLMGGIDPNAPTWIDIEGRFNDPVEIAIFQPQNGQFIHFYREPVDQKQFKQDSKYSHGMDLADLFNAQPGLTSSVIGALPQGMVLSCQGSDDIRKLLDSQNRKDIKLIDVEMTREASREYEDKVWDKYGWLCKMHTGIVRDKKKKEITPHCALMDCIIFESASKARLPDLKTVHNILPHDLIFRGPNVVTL
# Sequence of Peroxisome proliferator-activated receptor delta (Homo sapiens) (Q03181 whole entry, looked up): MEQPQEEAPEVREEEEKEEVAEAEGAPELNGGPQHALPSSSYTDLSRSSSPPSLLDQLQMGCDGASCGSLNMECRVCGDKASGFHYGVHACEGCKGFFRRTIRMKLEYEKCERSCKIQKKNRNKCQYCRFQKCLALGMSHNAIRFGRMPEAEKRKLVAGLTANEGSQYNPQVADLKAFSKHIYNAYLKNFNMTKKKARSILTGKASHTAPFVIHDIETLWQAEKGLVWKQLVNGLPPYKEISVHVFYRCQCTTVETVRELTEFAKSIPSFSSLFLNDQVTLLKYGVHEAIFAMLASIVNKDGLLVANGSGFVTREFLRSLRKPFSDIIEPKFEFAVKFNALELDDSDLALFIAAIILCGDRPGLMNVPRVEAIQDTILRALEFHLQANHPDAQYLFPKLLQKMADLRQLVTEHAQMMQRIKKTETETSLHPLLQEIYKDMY
# Sequence of Bile acid receptor (Homo sapiens) (Q96RI1 whole entry, looked up): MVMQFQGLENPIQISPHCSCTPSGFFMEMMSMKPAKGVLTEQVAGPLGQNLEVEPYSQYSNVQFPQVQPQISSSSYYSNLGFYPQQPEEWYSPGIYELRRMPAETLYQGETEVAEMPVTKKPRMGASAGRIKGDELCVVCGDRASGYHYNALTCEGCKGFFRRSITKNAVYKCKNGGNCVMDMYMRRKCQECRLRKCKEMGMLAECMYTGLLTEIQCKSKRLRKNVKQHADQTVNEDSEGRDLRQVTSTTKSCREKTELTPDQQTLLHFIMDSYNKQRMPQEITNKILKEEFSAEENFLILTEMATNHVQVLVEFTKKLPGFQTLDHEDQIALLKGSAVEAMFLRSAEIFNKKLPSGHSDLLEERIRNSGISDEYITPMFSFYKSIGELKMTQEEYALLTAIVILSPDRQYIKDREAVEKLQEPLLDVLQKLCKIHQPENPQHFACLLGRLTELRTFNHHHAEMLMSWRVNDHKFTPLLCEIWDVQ
structure (smiles),measurement,setting,value
CC1CCN(c2cc(N3CCN(C)CC3)ccc2NC(=O)c2cc(C#N)c[nH]2)CC1,Potency,[1],inactive
same,Potency,[2],inactive
same,Potency,[3],inactive
same,Potency,[4],inactive
same,Potency,[5],inactive
same,"activity change, negative = inhibition",[6],-17.8%
same,Potency,CRL-7250,inactive
Cc1ccccc1-n1c(Cn2nc(-c3cccc(O)c3)c3c(N)ncnc32)nc2cccc(C)c2c1=O,Potency,[1],19.3 µM (active)
same,Potency,[2],6.11 µM (active)
same,Potency,[3],4.32 µM (active)
same,Potency,[4],3.85 µM (active)
same,Potency,[5],inactive
same,"activity change, negative = inhibition",[6],-14.4%
same,Potency,CRL-7250,inactive
Cc1cc(O)c2c(c1)C(=O)c1cccc(O)c1C2=O,activation,[7],-2.98% (inactive)
same,Potency,[8],inactive
same,Potency,[1],inactive
same,Potency,[2],inactive
same,Potency,[3],inactive
same,Potency,[4],inactive
same,Potency,[5],inactive
same,"activity change, negative = inhibition",[6],-17%
same,Potency,CRL-7250,inactive
Cc1cc(NC(=O)Nc2ccc(N(C)C)cc2)c2cc(F)cc(F)c2n1,Potency,[1],inactive
same,Potency,[2],inactive
same,Potency,[3],inactive
same,Potency,[4],inactive
same,Potency,[5],inactive
same,"activity change, negative = inhibition",[6],-12.4% [at 27.1 µM]
same,Potency,CRL-7250,inactive
CN(C)CC(C)(C)CNc1nn2c(-c3ccccc3)nnc2cc1C1CCC1,Potency,[1],inactive
same,Potency,[2],15.3 µM (active)
same,Potency,[3],2.17 µM (active)
same,Potency,[4],17.2 µM (active)
same,Potency,[5],inactive
same,"activity change, negative = inhibition",[6],-2.68%
same,Potency,CRL-7250,inactive
CCN1C[C@H](C)n2c(c(O)c3c(=O)n(Cc4ccc(F)c(Cl)c4)nc(C(=O)NC)c32)C1=O,"parasite growth, % of DMSO control",[9],43.2%
same,"parasite growth remaining, % of DMSO control (lower = more inhibition)",[10],55.9%
same,"growth, % of control",[11],48.6%
same,Potency,[1],inactive
same,Potency,[2],inactive
same,Potency,[3],inactive
same,Potency,[4],inactive
same,Potency,CRL-7250,inactive
O=c1[nH]c(=O)n(C2CCCO2)cc1F (stereo not given),Potency,[1],inactive
same,Potency,[2],inactive
same,Potency,[3],inactive
same,Potency,[4],inactive
same,Potency,[5],inactive
same,"activity change, negative = inhibition",[6],-6.03%
same,Potency,CRL-7250,inactive
Cc1cc2nc3c(=O)[nH]c(=O)nc-3n(CC(O)C(O)C(O)CO)c2cc1C (stereo not given),Potency,[1],inactive
same,Potency,[2],inactive
same,Potency,[6],inactive
same,Potency,CRL-7250,inactive
C[C@@H]1[C@H](C)CC[C@]2(C(=O)O)CC[C@]3(C)C(=CC[C@@H]4[C@@]5(C)CC[C@H](O)C(C)(C)[C@H]5CC[C@]43C)[C@@H]12,Potency,[1],inactive
same,Potency,[2],35.2 µM (active)
same,Potency,[4],inactive
same,Potency,CRL-7250,inactive
CC(=O)N1CCN(c2ccc(OCc3nn(C)c(C)c3-c3cccc4c(CCCOc5cccc6ccccc56)c(C(=O)O)n(Cc5cccnc5)c34)cc2)CC1,Potency,[1],inactive
same,Potency,[2],inactive
same,Potency,[4],inactive
same,Potency,CRL-7250,inactive
Cc1ccc2c(c1)c1c(n2CCc2ccc(C)nc2)CCN(C)C1,Potency,[1],inactive
same,Potency,[4],inactive
same,Potency,CRL-7250,inactive
CCC(c1ccc(O)cc1)C(CC)c1ccc(O)cc1 (stereo not given),Potency,[1],inactive
same,Potency,[2],inactive
same,Potency,[3],inactive
same,Potency,[5],inactive
same,"activity change, negative = inhibition",[6],-63.9%
same,Potency,CRL-7250,inactive
Cc1c(NC(=O)c2ccc(C(C)(C)C)cc2)cccc1-c1cn(C)c(=O)c(Nc2ccc(C(=O)N3CCOCC3)cc2)n1,Potency,[1],inactive
same,Potency,[2],inactive
same,Potency,[4],inactive
same,Potency,[5],inactive
same,Potency,[6],inactive
same,Potency,CRL-7250,inactive
CCOC1OC(=O)C[C@H]1NC(=O)[C@@H]1CCCN1C(=O)[C@@H](NC(=O)c1ccc(N)c(Cl)c1)C(C)(C)C (stereo not given in full),"parasite growth, % of DMSO control",[9],265%
same,"parasite growth remaining, % of DMSO control (lower = more inhibition)",[10],97.4%
same,"growth, % of control",[11],216%
same,Potency,[1],inactive
same,Potency,[2],inactive
same,Potency,[3],inactive
same,Potency,CRL-7250,inactive
NC1=N[C@H]2[C@H](CS[C@H]2CCCCC(=O)O)N1,"parasite growth, % of DMSO control",[9],88.8% [at 9.64 µM]
same,"parasite growth remaining, % of DMSO control (lower = more inhibition)",[10],94.1% [at 9.64 µM]
same,"growth, % of control",[11],44.4% [at 9.64 µM]
same,Potency,[1],inactive
same,Potency,[2],inactive
same,Potency,[4],inactive
same,Potency,[5],inactive
same,"activity change, negative = inhibition",[6],-19.4% [at 27.1 µM]
same,Potency,CRL-7250,inactive
OC1CCC(Nc2ncc3nc(Nc4c(F)cc(F)cc4F)n([C@@H]4CCOC4)c3n2)CC1 (stereo not given in full),Potency,[1],inactive
same,Potency,[2],24.3 µM (active)
same,Potency,[3],21.7 µM (active)
same,Potency,[5],inactive
same,Potency,[6],inactive
same,Potency,CRL-7250,inactive
N#Cc1c(N(CC(=O)O)CC(=O)O)sc(C(=O)O)c1CC(=O)O,Potency,[1],inactive
same,Potency,[2],inactive
same,Potency,[4],inactive
same,"activity change, negative = inhibition",[12],-19.2% [at 0.573 µM] (inactive)
same,outcome,[13],inactive [at 0.573 µM]
same,outcome,[14],inactive [at 0.573 µM]
same,outcome,[5],inactive [at 0.702 µM]
same,Potency,CRL-7250,inactive
CC1(C)CC(O)CC(C)(C)N1[O],"parasite growth, % of DMSO control",[9],99.3%
same,"parasite growth remaining, % of DMSO control (lower = more inhibition)",[10],97.3%
same,"growth, % of control",[11],60.2%
same,Potency,[1],inactive
same,Potency,[2],inactive
same,Potency,[4],inactive
same,Potency,CRL-7250,inactive
CCC(C)CCCCC(=O)N[C@@H](CCN)C(=O)NC(C(=O)N[C@H](CCN)C(=O)N[C@@H]1CCNC(=O)C([C@@H](C)O)NC(=O)[C@@H](CCN)NC(=O)[C@@H](CCN)NC(=O)[C@@H](CC(C)C)NC(=O)[C@H](Cc2ccccc2)NC(=O)[C@H](CCN)NC1=O)[C@@H](C)O (stereo partly drawn) ({Octanoyl(6-Me)}-[Dab][ξThr(3R)][dDab][dDab][Dab]F[dL][dDab][dDab][ξThr(3R)]; lactam 4-C),Potency,[1],inactive
same,Potency,[5],inactive
same,Potency,[6],inactive
same,Potency,CRL-7250,inactive
CN(CC(=O)N(Cc1ccc(C2CCCCC2)cc1)c1ccc(C(=O)O)c(O)c1)S(=O)(=O)c1c(F)c(F)c(F)c(F)c1F,Potency,[1],inactive
same,Potency,[2],27.3 µM (active)
same,Potency,[4],inactive
same,Potency,[5],inactive
same,"activity change, negative = inhibition",[6],-15.1%
same,Potency,CRL-7250,inactive
CCCCOc1ccc(C(=O)Nc2ccc(F)cc2F)cc1,Potency,[1],inactive
same,Potency,[4],inactive
same,Potency,[6],inactive
same,Potency,CRL-7250,inactive
CCCc1nc(C(C)(C)O)c(C(=O)O)n1Cc1ccc(-c2ccccc2-c2nn[nH]n2)cc1,Potency,[1],inactive
same,Potency,[3],inactive
same,Potency,[4],inactive
same,outcome,[13],inactive
same,Potency,[15],inactive
same,outcome,[14],inactive
same,"activity change, negative = inhibition",[6],-8.69% and -17.9%
same,Potency,CRL-7250,inactive
COc1cc(F)c(C(C)C)cc1-c1ccc(C(F)(F)F)cc1CN1C(=O)O[C@H](c2cc(C(F)(F)F)cc(C(F)(F)F)c2)[C@@H]1C,Potency,[1],inactive
same,Potency,[2],0.0273 µM (active)
same,Potency,[3],0.0193 µM (active)
same,Potency,[5],inactive
same,"activity change, negative = inhibition",[6],-5.3%
same,Potency,CRL-7250,inactive
Nc1ncnc2c1ncn2[C@@H]1O[C@H](CO)[C@@H](O)[C@@H]1O,Potency,[1],inactive
same,Potency,[2],inactive
same,Potency,[4],inactive
same,Potency,[5],inactive
same,Potency,[6],28.2 µM (active)
same,Potency,CRL-7250,inactive
